Measured values as given in PubChem BioAssay AID492948 (National Center for Advancing Translational Sciences (NCATS), 2010).
Results filed as inconclusive are left out. The source made the active and inactive calls. The call rests on the fitted dose curve; in most records, active means well fitted activation curve with a large enough effect; inconclusive means small, poorly fitted or top-dose-only effect; inactive means no such curve, though single readings can be large or run the other way.

Assay: qHTS Assay for Agonists of the Relaxin Receptor RXFP1: V1B Hit Validation;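 further: counter-screen in HEK293 cells expressing V1B rather than RXFP1 for selectivity; nearly all actives have a fitted effect of over 65% in size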;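 on activation: cAMP accumulation with PDE4 inhibitor Ro 20-1724 present during compound exposure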
Details: HEK293 V1B cells, cAMP TR-FRET, 30 min; series mostly up to 115 µM
Description: NIH Chemical Genomics Center [NCGC]
NIH Molecular Libraries Probe Production Centers Network [MLPCN]
Assay Submitter (PI): Alexander Agoulnik
The relaxin hormone is involved in the variety of biological functions in normal tissues and diseases. The role of relaxin is well-established in female reproduction and parturition, mammary gland and endometrial development, maintenance of myometrial quiescence during pregnancy. Relaxin signaling through its G protein-coupled receptor (GPCR) RXFP1 results in ECM remodeling through regulation of collagen deposition, cell invasiveness, proliferation and overall tissue homeostasis. […] Recombinant human relaxin (rhRlx) is currently being tested in clinical trials as a protective agent in congestive heart failure, in treating severe preeclampsia, and as an anti-fibrotic agent in systemic sclerosis.
Upon relaxin binding RXFP1 activation leads to the activation of adenylate cyclase (AC) via Gs. cAMP will activate PKA, which phosphorylates many signaling proteins. Thus, detection of cAMP increase is an easy and reliable indication of relaxin receptor activation. To screen for agonists of the relaxin receptor, a HEK293T cell line stably transfected with RXFP1 was used. RXFP1 activation was assayed by changes in cAMP levels as detected with a time-resolved fluorescence energy transfer (TR-FRET) cAMP detection kit.
This assay measures activation of a cell expressing […], another GPCR targeted by relaxin, to determine the selectivity of compounds for RXFP1.
NCGC Assay Protocol Summary:
This is a cell-based assay for cAMP second messenger response to screen for agonists of the RXFP2 receptor. The assay was conducted in the presence of a PDE4 inhibitor (Ro 20174). The cells were lysed and the cAMP levels were measured with a TR-FRET cAMP kit. Presence of cAMP in the cell lysate disrupts binding between the cryptate-labeled anti-cAMP and d2-labeled cAMP pair, leading to a decrease in the TR-FRET signal. Data were normalized to the controls for basal activity (buffer only) and 100% activity (29 nM porcine relaxin). The EC50 values were determined from concentration-response data modeled with the standard Hill equation
1536-well assay protocol for the HEK293 V1B cAMP assay:
(1) Add 3 ul HEK293 RXFP2 cell culture. 2000 cells/well in DMEM/F12, 10% FBS, 1x Pen/Strep (dispensed offline with MultiDrop Combi).
(3) Add 23 nl compounds in DMSO solution. Final concentration was 0.5 - 58 uM.
(4) Incubate 30 min at 37C, 5% CO2.
(5) Add 1 ul cAMP-d2 in lysis buffer (HTRF cAMP HiRange kit, CisBio).
(6) Add 1 ul anti-cAMP antibody-cryptate in lysis buffer (HTRF cAMP HiRange kit, CisBio).
(7) Incubate 30 min at room temperature.
(6) Detect the assay plate in a ViewLux plate reader (PerkinElmer) with Ex=320 nm, Em1=615 nm and Em2=665 nm.
Keywords: relaxin, RXFP1, RXFP2, G-protein coupled receptor, cAMP, agonist, high throughput screening, MLSMR, MLSCN, NIH Roadmap, qHTS and NCGC
Potency means the concentration at half of the fitted maximal effect.

Potency, active:
CCC(=O)Nc1ccc(NC(=O)CSc2nc3c(c(=O)n(C)c(=O)n3C)n2CC)cc1 38.9 µM, CC(=O)c1sc(NC(=O)C(C)C)nc1C 17.3 µM, Cc1nn(CCCC(=O)NCc2ccc(F)cc2)c(=O)c2nccn12 38.9 µM, CCc1ccc2n(-c3ccc(OC)cc3)c([S-])c(C(=O)Nc3cc(C)cc(C)c3)[n+]2c1 30.8 µM, CCOC(=O)c1sc(=NC(=O)c2ccc(S(=O)(=O)N(C)c3ccccc3)cc2)n(C)c1C 30.8 µM, NS(=O)(=O)c1ccc(CCNC(=O)C2CCN(c3ncnc4c3nc3n4CCCCC3)CC2)cc1 38.9 µM, Brc1ccc2ncnc(NCc3cccnc3)c2c1 38.9 µM, COc1ccc(-n2nnc3c(=O)n(CC(=O)NCC4CCCO4)cnc32)cc1 (stereo not given) 9.74 µM, CCOC(=O)c1cc2c(=O)n3ccccc3nc2n(Cc2ccco2)c1=NC(=O)c1ccccc1OCC 38.9 µM, O=C(Cn1cnc2c(nnn2-c2ccc(F)cc2)c1=O)NCC1CCCO1 (stereo not given) 8.7 µM, CN1C(=O)c2ccc(C(=O)Nc3ccc(Br)cn3)cc2C1=O 21.8 µM, Cc1cccc2cc(C#N)c(SCC(=O)NCc3cccs3)nc12 19.4 µM, Cc1cc(C(=O)COC(=O)Cn2cnc3c2c(=O)n(C)c(=O)n3C)c(C)n1C 13.8 µM, O=C(OCc1nc2ccsc2c(=O)[nH]1)c1cccc(S(=O)(=O)N2CCOCC2)c1 34.6 µM, Cc1ccc(-n2nnc3c(=O)n(CC(=O)NCC4CCCO4)cnc32)cc1 (stereo not given) 24.5 µM, Cn1c(=O)c2sccc2n2c(CCCC(=O)NCc3ccco3)nnc12 34.6 µM, CCc1cc2cc3c(cc2nc1SCC(=O)Nc1nccs1)OCO3 19.4 µM, CCOC(=O)N1CCN(S(=O)(=O)c2c(C)nc3scc(C)n3c2=O)CC1 24.5 µM, Cc1nc2scc(C)n2c(=O)c1S(=O)(=O)N1CCN(c2ccccn2)CC1 30.9 µM, CC(C)Oc1ccc(S(=O)(=O)N2CCOCC2)cc1NC(=O)c1cc([N+](=O)[O-])ccc1N1CCOCC1 37.5 µM, Cc1cc(Br)c2nc3c(c(C(=O)O)c2c1)CCCCC3 1.54 µM, COc1cccc(C(=O)CSc2nnc(-c3cc(OC)cc(OC)c3)o2)c1 10.9 µM, O=c1oc2cc(O)c(Cl)cc2c2ccccc12 6.9 µM, CC1(C)Cc2nc3sc4c(SCC(=O)NC(c5ccccc5)c5ccccc5)ncnc4c3cc2CO1 3.46 µM, CCOC(=O)C1CCN(C(=O)c2cc3c(=O)n4ccccc4nc3s2)CC1 43.6 µM

Potency, inactive:
COc1ccc(S(=O)(=O)Nc2ccccn2)c(C)c1C, COc1cccc(CNC(=O)c2ccc(CS(=O)Cc3ccc(C)cc3)o2)c1 (stereo not given), C=CCNc1ncnc2c1ncn2C1OC(CO)C(O)C1O (stereo not given), O=C(Nc1ccccc1C(=O)NCCN1CCOCC1)c1ccco1, CCN(CC)C(=O)c1cc(Cl)ccc1NC(=O)c1ccco1, NC(=O)c1ccccc1NC(=O)CC12CC3CC(CC(C3)C1)C2, CCN(CC)CCCN1C=C2C(=O)C(C)(OC(=O)C3CCCC3)C(=O)C=C2C=C1c1ccsc1 (stereo not given), Cc1ccccc1NC(=O)CNc1ccccc1C(=O)NCc1ccco1, Cc1cccc(C(=O)Nc2ccccc2C(=O)NCc2ccco2)c1, Cc1ccc(-c2ccc3nnc(SCC(=O)NCC4CCCO4)n3n2)cc1 (stereo not given), O=C(Nc1ccccc1C(=O)NCc1ccco1)c1ccccc1, O=C(Nc1ccccc1C(=O)Nc1ccc(F)cc1)c1ccco1, CN(C)c1ccc(C(=S)N2CCN(S(=O)(=O)c3ccccc3)CC2)cc1, CC1CCCCN1C(=O)c1ccccc1NC(=O)c1ccco1 (stereo not given), CCN(CC)S(=O)(=O)c1ccc(N2CCOCC2)c(NC(=O)c2cc([N+](=O)[O-])ccc2Cl)c1
